Results: PubChem BioAssay AID488896 (Broad Institute, 2010)
Hit rate of the full screen: of about 320,000 compounds, about 3,100 (0.97%) were called active. The list comes from a sample in which actives are over-represented; it also holds similar structures and randomly drawn compounds. Values without a mark were called inactive.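 Rule for the calls: active = mean replicate inhibition of at least 70% and a set share of replicates each scoring 70 or more; inconclusive = meets just one of the two criteria; inactive = fails both criteria.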

The compounds below were run against Scavenger receptor class B member 1 (Mus musculus) (UniProt Q61009) (assay: inhibitors of SR-BI mediated HDL lipid uptake, primary screen, ldlA[mSR-BI] cells, fluorescence, single point (AID 488896;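 note: 0% = median of neutral control wells and 100% = median of positive control wells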)). Settings: ldlA[mSR-BI] CHO cells, DiI-HDL uptake fluorescence, 3 h; at 12.5 µM; hits give high values.
Sequence of Scavenger receptor class B member 1 (Mus musculus) (Q61009 whole entry, looked up): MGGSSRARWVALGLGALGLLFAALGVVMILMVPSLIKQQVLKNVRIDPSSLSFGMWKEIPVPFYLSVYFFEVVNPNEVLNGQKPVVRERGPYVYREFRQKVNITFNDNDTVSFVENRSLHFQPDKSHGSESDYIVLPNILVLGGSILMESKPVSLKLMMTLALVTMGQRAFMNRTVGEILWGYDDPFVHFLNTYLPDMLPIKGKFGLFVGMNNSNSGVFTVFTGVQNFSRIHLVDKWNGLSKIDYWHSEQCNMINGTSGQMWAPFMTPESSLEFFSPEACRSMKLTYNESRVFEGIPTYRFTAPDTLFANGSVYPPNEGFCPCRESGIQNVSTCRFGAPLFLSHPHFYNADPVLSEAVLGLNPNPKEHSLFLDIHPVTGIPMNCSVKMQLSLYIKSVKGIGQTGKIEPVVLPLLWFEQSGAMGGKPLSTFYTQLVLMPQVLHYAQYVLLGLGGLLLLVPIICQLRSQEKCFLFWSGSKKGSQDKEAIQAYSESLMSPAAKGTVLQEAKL
Work on CCOc1cc(NC(=S)NCCCOC)c(OCC)cc1NC(=O)c1ccco1 yielded an inhibition of 28.5%.
Work on CNc1nc(-c2ccccc2)cc(-c2ccccc2)n1 yielded an inhibition of 21.8%.
For CCCCCC(=O)Nc1ccc(C(=O)N/N=C/c2ccc([N+](=O)[O-])cc2)cc1, the inhibition was 92.9% (active).
Cc1cccc(NC(=O)c2cc([N+](=O)[O-])ccc2N2CCN(C)CC2)c1 showed an inhibition of 13.3%.
COC(=O)c1cnc(Nc2cc(C)ccc2OC)c2ccccc12 gave an inhibition of 11.3%.
For COCCNc1cc(-c2ccccc2)nc2cc(-c3cccc(F)c3)nn12, the inhibition was 71.2% (active).
Compound CC(=O)OC1CCC2(C)C(=CCC3C4CC(=O)N(O)C(=O)C4(C)CCC32)C1 (configuration not stated) has an inhibition of -19%.
Compound Cc1ccccc1N1CCN(C(=O)c2cccnc2)CC1 has an inhibition of -2.45%.
For COc1cccc(/C=C2\Sc3ccc(C(=O)NCC4CCCO4)cc3N(C)C2=O)c1 (configuration not stated), the inhibition was 76.6% (active).
In the case of COC(=O)Cc1nc2c(N)nc(N)nc2[nH]c1=O, the inhibition is reported as -15.9%.
In the case of COc1ccc(CNC(=O)COC(=O)C2=Cc3ccccc3OC2)cc1, the inhibition is reported as -3.54%.
Compound CCOc1ccc(/C=C(/C#N)c2nnc(N3CCOCC3)n2-c2ccccc2)cc1OC has an inhibition of -9.11%.
Compound CC(C)(C)c1nnc2sc(SCC(O)=C(C#N)c3nc4ccccc4[nH]3)nn2c1=O has an inhibition of 22.5%.
Work on COc1cc(O)c2c(=O)c3c(O)c(O)ccc3oc2c1OC yielded an inhibition of 10.1%.
Work on O=c1oc2ccccc2c(=O)c2ccccc12 yielded an inhibition of -23.4%.
Compound O=C(N/N=C/c1cccnc1)c1cc2ccccc2cc1O has an inhibition of 25.7%.
Work on CCn1c(SCC(=O)N/N=C/C=C/c2ccccc2[N+](=O)[O-])nnc1-c1ccccc1 yielded an inhibition of 14.2%.
For O=C(Nc1cccc(NC(=O)N2CCN(c3ccccc3)CC2)c1)N1CCN(c2ccccc2)CC1, the inhibition was 86% (active).
C[C@H](O)[C@@H]1C(=O)N2CCc3ccc(N4CCOCC4)cc3[C@@H]2C[C@@H]1N(C)C(=O)C(C)(C)C gave an inhibition of -2.83%.
For COc1ccc(Nc2ccc3ccccc3c2)cc1, the inhibition was 31.3%.
CCCCN1CC(COCc2ccccc2)OCCS1(=O)=O (configuration not stated) showed an inhibition of -17.3%.
CCOc1ccc(NC(=O)c2ccc(NC(=O)COC(=O)c3ccc(NC(=O)CC#N)cc3)cc2)cc1 showed an inhibition of 57.5%.
O=C(OCCOc1ccccc1F)c1cc(S(=O)(=O)N2CCOCC2)ccc1F was tested, and the inhibition was 12.6%.
In the case of CC(=O)N1CCN(C(=O)c2cc(-c3ccc(Cl)s3)nc3ccccc23)CC1, the inhibition is reported as 33.7%.
Work on CC(C)(C)OC(=O)N(Cc1ccccc1)Cc1ccc(OCc2cccc(NC(=O)c3ccccc3)c2)cc1 yielded an inhibition of 30.4%.
For Cc1c(Cl)c([N+](=O)[O-])nn1CCCC(=O)Nc1cc(Cl)ccc1Cl, the inhibition was -14.8%.
In the case of CC(=O)c1ccc(N=C2SCCCN2C(=O)C2CCCCC2)cc1, the inhibition is reported as 78.7% (active).
CC1CN(Cc2ccco2)C(=S)N(c2ccccc2)C1=O (configuration not stated) was tested, and the inhibition was -33.1%.
With c1ccc(-c2c[nH]c(-c3ccccc3)c2)cc1 the inhibition was 9.83%.
For CCc1ccnc(NC(=O)Nc2ccc(OCc3ccccc3)cc2)c1, the inhibition was 81.9% (active).
C[C@@H]1ON(C)[C@H]2C[C@H]3c4cc(N5CCN(C)CC5)ccc4CCN3C(=O)[C@@H]12 was tested, and the inhibition was -19.4%.
CCCC(=O)N(CCN1CCOCC1)c1nc2ccc(OCC)cc2s1 was tested, and the inhibition was 40.2%.
CC(C)CN1CC(C)C(=O)N(c2ccccc2)C1=S (configuration not stated) was tested, and the inhibition was -3.77%.
Compound COc1ccc(C(=O)Cn2nnc(-c3ccc(N4CCOCC4)cc3)n2)cc1OC has an inhibition of 33%.
For COc1ccc(CC(=O)NC(C)c2ccc(Cl)c(Cl)c2)cc1S(=O)(=O)N1CCOCC1 (configuration not stated), the inhibition was 4.63%.
Compound CN(C)c1ccc(CSc2ccccc2)cc1 has an inhibition of -8.91%.
O=C(CN1CCC(NC(=O)Nc2ccccc2)CC1)Nc1cccc([N+](=O)[O-])c1 gave an inhibition of 30.9%.
Nc1nonc1-n1nnc(C(=O)N/N=C/c2cc(Br)ccc2O)c1CSC1=NCCS1 was tested, and the inhibition was 104% (active).
In the case of Cc1cc(C)c(C=NNc2nc3c([nH]2)c(=O)n(C)c(=O)n3C)c(C)c1, the inhibition is reported as -12.4%.
In the case of C=CC(=O)Nc1ccc(Nc2ccnc(Nc3ccc(N4CCN(C)CC4)cc3)n2)cc1, the inhibition is reported as 5.16%.
With O=C(N/N=C/c1sc(N2CCCCC2)nc1-c1cccs1)c1cccnc1 the inhibition was 76.7% (active).
Work on Oc1c(CN2CCOCC2)ccc(CN2CCOCC2)c1O yielded an inhibition of 0.438%.
With CCOc1cc(N2CCOCC2)c(OCC)cc1NC(=O)COc1cccc(Cl)c1 the inhibition was 74.8% (active).
COc1ccc(S(=O)(=O)N2CCC(C(=O)OCC(=O)c3ccccc3)CC2)cc1[N+](=O)[O-] showed an inhibition of -14.3%.
Work on COc1ccc(/C=C2\SC(=N)N(c3ccc(F)cc3)C2=O)cc1 yielded an inhibition of 13.3%.
Work on CC(=NNC(=S)N1CCCCCC1)c1ccccn1 yielded an inhibition of 22.4%.
Compound N#CC1=C(N)Oc2cc(N)ccc2C1c1ccccc1 (configuration not stated) has an inhibition of -23.9%.
For CC1(C)Cc2cccc(OCC(=O)N3CCN(c4ccc([N+](=O)[O-])cc4)CC3)c2O1, the inhibition was 71.3% (active).
For COc1ccc(/C(C)=N\NC(=O)c2ccc(-c3ccccc3)cc2)c(F)c1, the inhibition was 67.1%.
For COCCNC(=S)N/N=C/c1c(C)[nH]c2ccccc12, the inhibition was 2.4%.
For OCCN1CCN(c2nnc(-c3ccccc3)c3ccccc23)CC1, the inhibition was 3.57%.
In the case of CCCCN(C(=O)CSCc1ccc(C)cc1)c1c(N)n(Cc2ccccc2)c(=O)[nH]c1=O, the inhibition is reported as 7.84%.
With COc1ccc2nc(Nc3nc(-c4ccncc4)cs3)sc2c1 the inhibition was 80.2% (active).
CCN1C[C@@H]2[C@@H]3C(=O)N(Cc4ccccc4)C(=O)[C@@H]3[C@](C)(C1=O)N2C(=O)c1ccc(C(C)(C)C)cc1 was tested, and the inhibition was -30.1%.
For CCOC(=O)[C@H]1[C@H]2COc3ccc(Br)cc3[C@@H]2N2C(=O)CN(C)C(=O)[C@@]12C, the inhibition was -11.5%.
Work on NC(=O)c1ncn([C@@H]2O[C@H](CNCc3cnc(N4CCOCC4)s3)[C@@H](O)[C@H]2O)n1 yielded an inhibition of 12%.
COc1cccc(/C=C2\SC(=N)N(c3ccc(F)cc3)C2=O)c1 was tested, and the inhibition was 80.3% (active).
Cc1nc(Cl)cc(N/N=C/c2ccccc2)n1 showed an inhibition of 15.7%.
Compound CC(C)=C(NC(=O)c1ccccc1)C(=O)N/N=C(\C)c1ccccc1O has an inhibition of -7.68%.
For O=C(Nc1ccc(-c2csc(Nc3cccc(C(F)(F)F)c3)n2)cc1)c1cccc(C(F)(F)F)c1, the inhibition was 109% (active).
With COc1ccc(/C=N/N=C2/C(=O)Nc3ccccc32)cc1O the inhibition was -2.91%.
For Cc1ccc(SCc2c(C(=O)N/N=C/C3CC=CCC3)nnn2-c2nonc2N)cc1 (configuration not stated), the inhibition was -16.5%.
Compound CC(C)(C)OC(=O)N1CCC(C(=O)Nc2cccc(C(=O)NCCc3ccccc3)c2)CC1 has an inhibition of 52.6%.
CN(C)S(=O)(=O)Oc1ccccc1C(=O)Nc1ccccc1Cl was tested, and the inhibition was 79.9% (active).
CCCOC(=O)c1[nH]c2c(c1C)C(=O)CC(c1cc(OC)c(OC)c(OC)c1)C2 (configuration not stated) was tested, and the inhibition was 81.3% (active).
For COc1ccc(C(=O)Nc2ccc(C3(C#N)CCCC3)cc2)cc1OC, the inhibition was 82% (active).
Work on CCN1CCN(c2c(Cl)cccc2NC(=O)c2ccc(Br)o2)CC1 yielded an inhibition of 33.7%.
In the case of COC(=O)C(C)Sc1ccc2nnc(-c3cccc(F)c3)n2n1 (configuration not stated), the inhibition is reported as -12.2%.
For CCCCC(=O)Nc1ccc(C(=O)Nc2cc(C(F)(F)F)ccc2Cl)cc1, the inhibition was 67.9%.
Compound COCC(=O)N(C)[C@H]1C[C@H]2c3cc(Oc4ccccc4C)ccc3CCN2C(=O)[C@H]1[C@H](C)O has an inhibition of 5.04%.
CNN/C(N=Cc1ccc([N+](=O)[O-])s1)=N\S(=O)(=O)c1cc(C)c(Cl)cc1SCc1ccccc1 showed an inhibition of -9.94%.
CCOc1cc(NC(=S)NCc2ccco2)c(OCC)cc1NC(=O)c1ccco1 was tested, and the inhibition was 43.4%.
Compound CC(C)=CCc1ccc(O)c(=O)cc1C(C)C has an inhibition of 12.4%.
In the case of CCN(CC)S(=O)(=O)c1cccc(NC(=O)c2ccc(S(=O)(=O)N3CCCC3)cc2)c1, the inhibition is reported as 41.2%.
Work on Cc1ccc(C(C)C)c(OCCSc2nc3ccccc3n2CC(=O)O)c1 yielded an inhibition of -2.24%.
COc1ccc(NC(=O)/C(N=Nc2cccc(S(=O)(=O)Nc3ccc(SC(F)F)cc3)c2)=C(\C)O)cc1 was tested, and the inhibition was -19.4%.
For Cc1ccc2c(O)c(Cc3ccccc3)c(=O)[nH]c2n1, the inhibition was 7.66%.
For Cc1ccc(OCC(=O)NC(C)c2ccccc2)cc1C (configuration not stated), the inhibition was 0.888%.
For COc1ccc2sc(-c3ccc(S(C)(=O)=O)cc3)c(C#Cc3cncn3C)c2c1, the inhibition was 13.9%.
For OCC(O)C1OCOC(C(O)CO)C1O (configuration not stated), the inhibition was -38.2%.
With Cc1ccc(-c2csc(C(C#N)=C(O)CN3CCN(C(=O)c4ccco4)CC3)n2)cc1 the inhibition was 4.1%.
COc1ccc(Cl)cc1C=CC=Nc1ccc(S(N)(=O)=O)cc1 showed an inhibition of -39.7%.
In the case of CCOC(=O)/C(=C\c1ccc([N+](=O)[O-])cc1)C(=O)c1cc(C(C)=O)c(Nc2ccccc2)s1, the inhibition is reported as 80.9% (active).
For CCc1ccc2c(c1)C1(NN=C(c3ccccc3)S1)C(=O)N2 (configuration not stated), the inhibition was 115% (active).
O=C(Cc1ccc(Cl)cc1)c1ccccc1 gave an inhibition of 1.95%.
For COc1cccc(C(=O)N/N=C(\C)c2cccc(NC(=O)c3ccc(F)cc3)c2)c1OC, the inhibition was 61%.
For CCCC(=O)Nc1ccc(Cl)c(NC(=O)c2ccc(Br)o2)c1, the inhibition was 70.8% (active).
CCOc1ccc(S(=O)(=O)N2CCN(C(=O)c3oc4ccccc4c3C)CC2)cc1 was tested, and the inhibition was -15.2%.
For CC1(C)N=C(N)NC(Nc2ccc(Cl)cc2)=N1, the inhibition was -10.1%.
In the case of O=C(Nc1cccc(S(=O)(=O)Nc2ccc(Cl)cc2)c1)c1ccc2c(c1)OCCO2, the inhibition is reported as 70.2% (active).
With CCOc1ccc(-n2c(O)c(/C=N/c3ccnn3Cc3ccncc3)c3ccccc3c2=O)cc1 the inhibition was -0.942%.
With Oc1cccc(CCc2ccccn2)c1 the inhibition was -0.288%.
